Laboratory results reported in ChEMBL document CHEMBL4513216, “Probing the Open Global Health Chemical Diversity Library for Multistage-Active Starting Points for Next-Generation Antimalarials” (ACS Infect Dis, 2020).
About 8,600 (12%) of roughly 69,000 compounds showed an effect of 50% or more. The sample as a whole holds a higher share of strong results than the screen did.

Tested on: Plasmodium berghei
Test: Screen against P. berghei liver stage (PbLuc), transformed with Luciferase, at 10uM
Assay type: functional, HepG2
Details: tested at 10 uM

SMILES	INHIBITION
Cc1occc1C(=O)N(CCN(C)C)Cc1ccccn1	51.3%
Cc1noc(C)c1CN1CCOCC12CCN(c1cnccn1)CC2	34.9%
Cc1cnn(CC2CCCN2Cc2nccn2C)c1 (stereo not drawn)	41.2%
Cc1cnc(N2CCC3(CC2)CC3CNC(=O)N(C)C)nc1 (stereo not drawn)	7.24%
N#Cc1ccc2c(c1)CN(C(=O)c1nc[nH]n1)C2c1cnco1 (stereo not drawn)	64.5%
Cc1noc(C(C)C)c1C(=O)N1CCC(n2cccn2)CC1	26.5%
COC(=O)CC(NC(=O)c1cc(OC)c2c(c1)OCCO2)c1cccs1 (stereo not drawn)	29.4%
CCn1c(CC2CCN(S(=O)(=O)N3CCCCC3)CC2)nn(C)c1=O	0.546%
CN(Cc1ccc(F)cc1)[C@@H]1CN(S(C)(=O)=O)C[C@H]1O	14.12%
O=C(CN1CCOc2ccccc2C1)N1Cc2cnn(CCO)c2C1	71.5%
Cc1cnn(CCNCC(=O)NCCOc2ccc(Cl)cc2)c1	-0.96%
Cc1nn(-c2ccccc2)cc1C(=O)N1CCCC1c1cnn(C)c1 (stereo not drawn)	43.3%
Cc1cc(NCc2ccccc2)nc2[nH]nc(N)c12	-0.232%
CC(=O)c1ccc(N2CCN(C(=O)NCc3cc[nH]n3)CC2)cc1	48.4%
O=C(NCc1ccncc1)C1CN(c2nc3ccccc3s2)CCN1 (stereo not drawn)	30.4%
Cc1n[nH]c(C)c1C1CCCN1C(=O)NCC(=O)NC(C)(C)C (stereo not drawn)	43.3%
Cc1ccc(CN2C[C@@H]3[C@@H](C(=O)NCC(C)C)CCS(=O)(=O)[C@@H]3C2)cc1	-36.9%
COCCN(Cc1ccco1)Cc1nc(-c2ccccc2)no1	-10.1%
N#CC1(NC(=O)COC(=O)Cc2cc(Cl)c3c(c2)OCCO3)CCCC1	38.9%
Cc1nccn1-c1ccc(C(C)NCc2cccn2C)cc1 (stereo not drawn)	53.4%
O=C(Cc1cccc(F)c1)N1C[C@H]2CN(Cc3ccccn3)C[C@H]2C1	9.97%
Cc1ccn(CCNC(=O)C2(C)CC(c3ccccc3)=NO2)n1 (stereo not drawn)	-3.94%
COc1ncccc1CNC(=O)c1ccc(C)[nH]c1=O	20.5%
O=C1CC(c2cccnc2)C2(CCN(S(=O)(=O)C3CC3)CC2)N1 (stereo not drawn)	9.67%
Cn1c(SCC(N)=O)nnc1-c1csc2c1CCCC2	-21.8%
c1cncc(OCC2CN(Cc3ccsc3)Cc3nccn3C2)c1 (stereo not drawn)	39.2%
OC1CCN(CCCn2ccnc2-c2c[nH]cn2)CC1	-0.273%

SMILES	INHIBITION
Cn1cc(C2CCCN2C(=O)CCCOc2ccccc2F)cn1 (stereo not drawn)	0.914%
O=C(Nc1nc(-c2ccccc2)ns1)N1CCC(F)CC1	-47%
Cc1nc(CN2CCO[C@H]3[C@@H](OCc4cccnc4)CC[C@@H]32)cs1	14.6%
CCCS(=O)(=O)N1Cc2nccn2CC(CN(C)C)C1 (stereo not drawn)	-57.5%
CCOCC(=O)NCC1(NC(C)c2ccccc2)CCOCC1 (stereo not drawn)	42%
CCn1cc2c(n1)CN(Cc1ccc(F)cc1)CC2COCC1CC1 (stereo not drawn)	70.7%
Cc1nc(Cn2c3c(ccc2=O)CCN(CC2CCC2)CC3)cs1	-18.5%
CN1CC=C(c2noc(CCC(=O)N3CCc4ccccc4C3)n2)CC1	77.2%
CCn1ccnc1CN(C)c1cc(OC)ncn1	58.2%
CCc1cnc(NCCS(=O)(=O)CC(C)C)nc1	53.7%
COCCc1noc(C2CCCN(c3ncnc4c3CCC4)C2)n1 (stereo not drawn)	78.8%
O=C(CCC1CCCC1)N1CCCC(c2ncc3c(n2)CCNC3)C1 (stereo not drawn)	58.1%
COc1ccc2nc(C3CC3)cc(C(=O)NCc3noc(C)n3)c2c1	57.2%
O=C1CC(c2ccncc2)C2(CCN(CC3CC3)CC2)N1 (stereo not drawn)	-4.32%
OC(CNc1ncnc2c1CCNCC2)C(F)(F)F (stereo not drawn)	13.6%
CCN1CC[C@@]2(C(=O)N3CCOCC3)CCN(C(=O)C(C)C)CC[C@@H]12	14.9%
CCN(Cc1ccc2c(c1)OCO2)C(=O)Cn1cccnc1=O	37.9%
CCN(CCO)C(=O)C1CCC(=O)N(CCc2cccc(F)c2)C1 (stereo not drawn)	43.7%
COc1cc2nc(C)n(CC(=O)NCCCO)c(=O)c2cc1OC	-5.01%
Cc1cc(Cl)ccc1C(=O)N1C[C@H](C2CC2)[C@@H](N)C1	32.2%
CCCN(Cc1ccc(S(=O)(=O)NC)cc1)Cc1ccccc1OC	38.6%
CC(C)CCn1nc(CNc2ccc(Br)cc2)nc1O	44.9%
COCCN1C(=O)C2(CCN(CC3CC3)CC2)c2ccccc21	55.7%
COc1ccc2cccc(CC(=O)NCCCc3n[nH]c(C)n3)c2c1	-6.97%
c1csc(CN2CCO[C@H]3[C@H](OCCN4CCCC4)CC[C@@H]32)n1	16.8%
Cc1cn2c(n1)CCC(NC(=O)c1csc(C(C)C)n1)C2 (stereo not drawn)	19.5%
